# Screening data from PubChem BioAssay.
# This is a sample that favours compounds with a hit; in the whole collection about 5% have one here.
# UCHL1 inh = blocks human UCHL1 ubiquitin-rhodamine cleavage; AID 1645859; inhibition, % at 20 µM; purified UCHL1, Ub-rhodamine cleavage fluorescence; hit rate 0.2% among 47,000; P09936
# USP10 block = human USP10 deubiquitinase inhibition; Q14694; hit rate 1.1% among 47,000; inhibition, % at 20 µM; purified USP10, Ub-rhodamine fluorescence, 60 min
# USP7 inh = human USP7 deubiquitinase inhibition | Q93009 | purified USP7, Ub-rhodamine cleavage fluorescence | inhibition, % at 20 µM | hit rate 0.3% among 47,000 | AID 1645854
# USP8 inh = human USP8 deubiquitinase inhibition; purified USP8, Ub-rhodamine cleavage fluorescence, 30 min; inhibition, % at 20 µM; hit rate 4.2% among 47,000; AID 1645853
# Starred values were filed as active, the others as inactive. No stated cut-off is given here; in the data, active means inhibition above about 30%; inactive means the rest.
SMILES,UCHL1 inh,USP10 block,USP7 inh,USP8 inh
c1ccc(-c2cc(-c3nnc4c5ccccc5cnn34)[nH]n2)cc1,0.6,2.8,4.5,0.6
Cc1ccc(S(=O)(=O)N2CCN(Cc3nc4ccccc4c(=O)[nH]3)CC2)c(C)c1,0.9,-3.7,-1.4,-5.3
CC(C)CN1Cc2c(C(=O)N3CCCC3C)ncn2-c2ccccc2S1(=O)=O (stereo unspecified),0.6,-2.3,-5.1,-8.7
CCc1ccc(NC(=O)CCc2nc3cccnc3n2Cc2ccccc2)cc1,4.0,10.9,6.1,34.6*
O=C(Nc1ccc2[nH]c(=O)[nH]c2c1)c1cc2ccccc2o1,0.9,12.1,12.7,42.1*
O=C(Nc1ccc(S(=O)(=O)Nc2cc(Cl)cc(Cl)c2)cc1)c1c(F)cccc1Cl,4.4,34.3*,11.7,-11.0
COc1ccc(-c2cc3c(=O)n(CC(=O)Nc4ccccc4C)ccn3n2)cc1,3.9,28.8,13.4,30.8*
Cc1ccc(-n2cc(C(=O)NCCCc3ccccc3)nn2)cc1,7.2,23.8,24.8,78.4*
CN1c2cc(Cl)ccc2-c2nc(SCC(=O)Nc3ccc(F)cc3)ncc2S1(=O)=O,0.0,9.5,13.4,-0.8
COCCN(C)c1nc(C2CCN(c3ccc(C)nn3)CC2)cc2c1ncn2C,-1.4,-4.6,0.1,5.3
Cc1ccc(-n2c(N)c(C(=O)NCCc3ccccc3F)c3nc4ccccc4nc32)cc1,0.6,-3.0,-4.6,33.5*
CN1CCN(C(=O)c2ccc(-c3ccc(NCc4ccccc4)nn3)cc2)CC1,-2.4,-4.1,-1.3,-209.3
Cc1ccc(NC(=O)c2cc(-c3ccccc3)c(N3CCOCC3)s2)cc1,-4.3,-8.8,-6.8,-1.1
COCC1c2c(cnn2C)CCN1C(=O)c1ccnnc1 (stereo unspecified),-4.0,-4.1,-0.1,-195.1
Cc1ccc(CNC(=O)Cn2c(=O)n(CCCC(=O)NCc3ccc(F)cc3)c(=O)c3ccccc32)cc1,4.4,43.7*,21.3,43.2*
O=C(Nc1ccc(Oc2ccccc2)cc1)c1c(F)cccc1Cl,5.1,7.6,2.8,-112.0
CCc1ccc(NC(=O)CSc2cn(Cc3cccc(F)c3)c3ccccc23)cc1,2.9,8.5,2.7,9.5
COc1cc(NC(=O)CSc2nc3ncccc3o2)ccc1Cl,7.1,-3.8,-4.5,85.4*
CN1[C@@H](CCC(=O)N2CCN(c3ccccn3)CC2)CNC(=O)[C@H]2NCC[C@H]21,-1.5,0.0,5.5,8.5
COc1cccc(N2CC(=O)Nc3c(oc4nc(-c5ccccc5)cc(C)c34)C2=O)c1,8.4,25.6,8.4,32.3*
CCOC(=O)c1cc2c(ccn2C)n1CC(=O)N(Cc1ccc(OC)cc1)c1ccc(F)cc1,-3.2,-10.5,0.5,17.0
O=C(NCC(c1ccccc1)N1CCCC1)c1cc(-c2ccc3c(c2)OCCO3)on1 (stereo unspecified),-1.4,-5.1,-4.5,3.7
Cc1ccccc1NC(=O)Cn1cccc(-c2nc(-c3ccccc3)no2)c1=O,-4.6,-0.2,4.2,27.6
COc1ccc(Cl)cc1NC(=O)Cn1c(=O)n(CCCCC(=O)NCCc2ccccc2)c(=O)c2ccccc21,0.2,43.2*,1.7,42.2*
Cc1ccc(-n2ncc3c(=O)[nH]c(SCC(=O)NCc4ccco4)nc32)cc1C,-0.7,12.7,2.3,39.5*
SMILES,UCHL1 inh,USP10 block,USP7 inh,USP8 inh
CC(C)(NC(=O)C1CCCCC1)c1nc2c(c(C(N)=O)n1)OCCO2,-0.8,-0.4,81.0*,7.4
COc1cccc(C(=O)Nc2nc(-c3ccc4c(c3)NC(=O)C(C)O4)c(C)s2)c1 (stereo unspecified),1.8,0.5,-6.1,-8.2
CN(Cc1ccccn1)C(=O)c1cc(-c2cnc(N3CCCC3)nc2)cn1C,-2.2,-12.0,-5.2,-207.1
O=c1c2[nH]c3ccccc3c2ncn1CCN1CCCC1,0.4,1.7,0.5,10.4
COc1ccc(OC)c(NC(=O)C(C)N2c3cccc4cccc(c34)S2(=O)=O)c1 (stereo unspecified),4.6,7.0,8.0,40.9*
Cc1nc(-c2cccc(NC(=O)C3CC(=O)N(c4cccc(Cl)c4)C3)c2)no1 (stereo unspecified),3.6,3.9,11.9,31.4*
Cc1ccc(C(=O)c2cn(CC(=O)Nc3ccccc3C)c3ccc(C)cc3c2=O)cc1,-2.2,5.7,2.7,-4.2
Cc1ccc(NC(=O)Cn2cnc(-c3noc(-c4cccnc4)n3)c2)cc1,-1.8,-8.0,2.8,-3.6
Cc1cc(N2CCN(c3ncccn3)CC2)nc2ccc(NC(=O)c3ccncc3)cc12,0.3,-2.2,-2.0,18.7
O=C(NCC1COCCO1)c1cccc(NC(=O)c2nsc3ccccc23)c1 (stereo unspecified),1.3,-3.1,-0.9,-1.7
Cc1cc(Nc2ccc(C)c(Cl)c2)n2nc(-c3cccnc3)nc2n1,0.1,-8.5,3.1,9.9
COc1ccc(C2CCCCCN2C(=O)Cn2ccccc2=O)cc1 (stereo unspecified),-0.4,-1.6,-6.6,67.1*
COc1ccc2[nH]cc(C(=O)c3ccc(F)cc3)c(=O)c2c1,-1.7,0.9,3.9,1.9
Cc1ccc(-n2cc(C(=O)N3CCN(c4ccccc4)CC3)nn2)cc1,0.0,6.1,1.6,39.6*
O=C(CSc1nccn1-c1cccc(C(=O)Nc2ccccc2)c1)Nc1ccccc1F,0.1,5.0,13.3,51.3*
COc1ccc(-n2c(SCC(=O)Nc3cc(Cl)ccc3C(=O)O)nc3ccccc3c2=O)cc1Cl,10.0,58.6*,34.9*,38.9*
CN(C)CCOC(=O)CC1(Cc2ccccc2)C(=O)CC(C)(C)CC1=O,-3.0,1.0,-1.5,-20.2
CCc1ccc(NC(=O)N2C[C@H]3C[C@H](C(=O)NCC(C)C)[C@@H](C2)O3)cc1,0.8,0.9,2.2,-7.4
CN(CCCNC(=O)c1cccc2c1SCCC2=O)c1ccccc1,1.0,-8.0,-9.5,40.2*
COc1ccccc1Nc1ncc(C(=O)NCc2ccc3c(c2)OCO3)c2ccccc12,0.6,10.8,5.7,62.7*
CCc1nnc(-c2nnc(NCCOc3ccccc3OC)c3ccccc23)o1,1.3,12.5,6.9,66.0*
CCC(=O)Nc1nc2ccc(NC(=O)Cc3ccc(OC)c(OC)c3)cc2s1,-0.3,0.8,4.1,-0.8
COc1ccc(C(=O)Nc2cc(OC)c(NC(=O)CN3CCOCC3)cc2OC)cc1,0.9,-4.9,-5.6,58.2*
CCOc1ccc(CNC(=O)CCn2cnc3ccccc3c2=O)cc1,-0.8,-1.3,-7.4,63.8*
O=C(Nc1ccc(-c2cn3ccsc3n2)cc1)c1ccc(Cl)c([N+](=O)[O-])c1,11.1,67.0*,54.2*,97.4*
CN1[C@@H](CCC(=O)N2CCN(c3ccccn3)CC2)CNC(=O)[C@@H]2[C@H]1CCN2C1CCCCC1,8.4,-0.5,-14.3,39.0*
Cc1nn(-c2cccc(C(F)(F)F)c2)c2c1C(c1ccccc1)N1C=C(Cl)C=C(Cl)C1=N2 (stereo unspecified),-0.6,0.2,3.3,-106.2
